Source: PubChem BioAssay AID1159580 (chemical genetic matrix, 2015)
Where “and” joins values, the source holds several entries; their conditions need not be identical. Equal entries are not always repeated. Screen size: about 5,500 compounds; about 2,000 (36%) were called active. Not shown: some 18% with an inconclusive outcome. Cut-off read from the data, not from the text of the source: active = normalized growth mostly below about 0.91 (no sharp cut-off); inconclusive = no clear call, values can overlap the other calls; inactive = mostly above about 0.92. The list shows a part of the results.

Test: chemical genetic growth profiling, strain panel (AID 1159580);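 note: tested at 20 µM; growth read once vehicle control cultures reached saturation at 30 °C; 1 = growth at the plate median or of vehicle wells; lower values mean less growth of the strain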
Conditions: S. cerevisiae deletion strains, growth OD

Measured: normalized growth

COc1ccc(C2C(=O)c3ccccc3C2=O)cc1
inactive: locus YAL013W, strain DEP1, active compounds read low 0.997 | locus YAL021C, strain ccr4, active compounds read low 1.01 | locus YAL026C, strain drs2, active compounds read low 0.983 | locus YAL030W, strain snc1, active compounds read low 1 | locus YBL061C, strain skt5, active compounds read low 1.01 | locus YBR009C, strain hhf1, active compounds read low 0.998 | locus YBR021W, strain FUR4, active compounds read low 1.01 | locus YBR023C, strain chs3, active compounds read low 1.01 | locus YBR171W, strain sec66, active compounds read low 0.978 | locus YBR229C, strain ROT2, active compounds read low 1 | locus YBR231C, strain swc5, active compounds read low 1.02 | locus YBR279W, strain paf1, active compounds read low 1.01 | locus YCL011C, strain gbp2, active compounds read low 0.979 | locus YCL016C, strain dcc1, active compounds read low 1.03 | locus YCL029C, strain bik1, active compounds read low 0.983 | locus YCL069W, strain vba3, active compounds read low 0.986 | locus YCR088W, strain abp1, active compounds read low 0.999 | locus YDL005C, strain med2, active compounds read low 1.02 | locus YDL035C, strain GPR1, active compounds read low 1.01 | locus YDL040C, strain nat1, active compounds read low 1.02 | locus YDL074C, strain BRE1, active compounds read low 0.994 | locus YDL101C, strain DUN1, active compounds read low 1 | locus YDL185W, strain tfp1, active compounds read low 0.921 | locus YDL192W, strain arf1, active compounds read low 0.988 | locus YDR001C, strain nth1, active compounds read low 0.964 | locus YDR069C, strain doa4, active compounds read low 1.01 | locus YDR101C, strain arx1, active compounds read low 1.03 | locus YDR137W, strain rgp1, active compounds read low 0.978 | locus YDR150W, strain NUM1, active compounds read low 0.988 | locus YDR159W, strain sac3, active compounds read low 1.01 | locus YDR162C, strain NBP2, active compounds read low 1.02 | locus YDR195W, strain ref2 1.09 | locus YDR297W, strain sur2, active compounds read low 0.993 | locus YDR318W, strain mcm21, active compounds read low 0.993 | locus YDR334W, strain swr1, active compounds read low 0.983 | locus YDR335W, strain msn5, active compounds read low 1.02 | locus YDR388W, active compounds read low 1.01 | locus YDR392W, strain spt3, active compounds read low 1.02 | locus YDR502C, strain sam2, active compounds read low 0.998 | locus YEL003W, strain gim4, active compounds read low 0.993 | locus YEL037C, strain rad23, active compounds read low 0.994 | locus YEL061C, strain CIN8 (second series), active compounds read low 0.975 | locus YEL061C, strain CIN8, active compounds read low 0.98 | locus YER015W, strain faa2, active compounds read low 1.01 | locus YER016W, strain bim1, active compounds read low 0.995 | locus YER110C, active compounds read low 0.985 | locus YER111C, strain swi4, active compounds read low 0.994 | locus YER155C, strain BEM2 (second series), active compounds read low 0.993 | locus YER155C, strain BEM2, active compounds read low 0.998 | locus YER167W, strain BCK2, active compounds read low 1 | locus YFR010W, strain ubp6, active compounds read low 1.02 | locus YGL078C, strain dbp3, active compounds read low 0.99 | locus YGL086W, strain mad1, active compounds read low 1.01 | locus YGL167C, strain pmr1, active compounds read low 1 | locus YGL173C, strain kem1, active compounds read low 1.02 | locus YGL227W, strain vid30, active compounds read low 0.974 | locus YGL240W, strain doc1, active compounds read low 1.02 | locus YGL248W, strain PDE1, active compounds read low 1 | locus YGL253W, strain hxk2, active compounds read low 1.01 | locus YGR078C, strain PAC10, active compounds read low 0.998 | locus YGR135W, strain pre9, active compounds read low 0.963 | locus YGR252W, strain gcn5, active compounds read low 0.956 | locus YHR013C, strain ard1, active compounds read low 1.02 | locus YHR027C, strain rpn1, active compounds read low 1.01 | locus YHR030C, strain SLT2, active compounds read low 0.977 and 0.898 | locus YHR079C, strain IRE1 (second series), active compounds read low 0.991 | locus YHR079C, strain IRE1, active compounds read low 0.857 | locus YHR094C, strain hxt1, active compounds read low 0.999 | locus YHR129C, strain ARP1, active compounds read low 1.01 | locus YHR142W, strain chs7, active compounds read low 1.02 | locus YHR200W, strain rpn10, active compounds read low 0.995 | locus YIL066C, strain RNR3, active compounds read low 0.996 | locus YIL073C, strain SPO22, active compounds read low 0.977 | locus YIL125W, strain kgd1, active compounds read low 0.997 | locus YIR030C, strain dcg1, active compounds read low 0.987 | locus YJL092W, strain hpr5, active compounds read low 0.969 | locus YJL095W, strain BCK1 (second series), active compounds read low 0.981 | locus YJL095W, strain BCK1, active compounds read low 1 and 0.908 | locus YJL115W, strain asf1, active compounds read low 0.998 | locus YJL129C, strain trk1, active compounds read low 1.02 | locus YJL134W, strain LCB3, active compounds read low 1 | locus YJL154C, strain vps35, active compounds read low 0.99 | locus YJL164C, strain tpk1, active compounds read low 0.999 | locus YJL166W, strain qcr8, active compounds read low 1.01 | locus YJL168C, strain set2, active compounds read low 1.02 | locus YJL187C, strain SWE1 (second series), active compounds read low 0.998 | locus YJR043C, strain POL32, active compounds read low 1
